Measurements as given in PubChem BioAssay AID1159580 (chemical genetic matrix, 2015).
About 2,000 (36%) of roughly 5,500 compounds were called active. Not shown: some 18% with an inconclusive outcome. No stated cut-off is given here; in the data, active means normalized growth mostly below about 0.91 (no sharp cut-off); inconclusive means no clear call, values can overlap the other calls; inactive means mostly above about 0.92. Some of the results follow.

Test: chemical genetic growth profiling, strain panel (AID 1159580);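 further: tested at 20 µM; growth read once vehicle control cultures reached saturation at 30 °C; 1 = growth at the plate median or of vehicle wells; lower values mean less growth of the strain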
Conditions: growth OD

Measured: normalized growth

C[C@](N)(Cc1ccc(O)c(O)c1)C(=O)O
inactive: S. cerevisiae deletion strains, locus YJR075W, strain HOC1, hits give low values 1.01 | S. cerevisiae deletion strains, locus YKL009W, strain mrt4, hits give low values 0.97 | S. cerevisiae deletion strains, locus YKL068W, hits give low values 0.997 | S. cerevisiae deletion strains, locus YKL085W, strain MDH1 (second series), hits give low values 0.983 | S. cerevisiae deletion strains, locus YKL085W, strain MDH1, hits give low values 0.983 | S. cerevisiae deletion strains, locus YKL160W, strain elf1, hits give low values 0.927 | S. cerevisiae deletion strains, locus YKL190W, strain CNB1, hits give low values 0.951 | S. cerevisiae deletion strains, locus YKR001C, strain vps1, hits give low values 0.979 | S. cerevisiae deletion strains, locus YKR026C, strain gcn3, hits give low values 0.986 | S. cerevisiae deletion strains, locus YKR091W, strain srl3, hits give low values 0.972 | S. cerevisiae deletion strains, locus YLL001W, strain dnm1, hits give low values 0.914 | S. cerevisiae deletion strains, locus YLL026W, hits give low values 0.984 | S. cerevisiae deletion strains, locus YLL041C, strain sdh2, hits give low values 0.994 | S. cerevisiae deletion strains, locus YLR027C, strain aat2, hits give low values 0.983 | S. cerevisiae deletion strains, locus YLR039C, strain RIC1, hits give low values 0.975 | S. cerevisiae deletion strains, locus YLR058C, strain SHM2, hits give low values 0.979 | S. cerevisiae deletion strains, locus YLR102C, strain apc9, hits give low values 1 | S. cerevisiae deletion strains, locus YLR113W, strain HOG1, hits give low values 1 | S. cerevisiae deletion strains, locus YLR221C, strain rsa3, hits give low values 0.911 | S. cerevisiae deletion strains, locus YLR258W, strain gsy2, hits give low values 0.959 | S. cerevisiae deletion strains, locus YLR262C, strain YPT6 (second series), hits give low values 0.892 | S. cerevisiae deletion strains, locus YLR262C, strain YPT6, hits give low values 0.878 | S. cerevisiae deletion strains, locus YLR268W, strain sec22, hits give low values 1.06 | S. cerevisiae deletion strains, locus YLR320W, strain mms22, hits give low values 0.944 | S. cerevisiae deletion strains, locus YLR330W, strain CHS5, hits give low values 0.982 | S. cerevisiae deletion strains, locus YLR342W, strain FKS1 (second series), hits give low values 0.861 | S. cerevisiae deletion strains, locus YLR342W, strain FKS1, hits give low values 0.967 | S. cerevisiae deletion strains, locus YLR357W, strain rsc2, hits give low values 0.92 | S. cerevisiae deletion strains, locus YLR370C, strain arc18, hits give low values 0.945 | S. cerevisiae deletion strains, locus YLR371W, strain rom2, hits give low values 0.983 | S. cerevisiae deletion strains, locus YLR384C, strain iki3, hits give low values 0.981 | S. cerevisiae deletion strains, locus YLR418C, strain cdc73, hits give low values 1 | S. cerevisiae deletion strains, locus YML016C, strain PPZ1, hits give low values 0.957 | S. cerevisiae deletion strains, locus YML032C, strain rad52, hits give low values 1.01 | S. cerevisiae deletion strains, locus YML120C, strain ndi1, hits give low values 0.915 | S. cerevisiae deletion strains, locus YML124C, strain tub3, hits give low values 0.993 | S. cerevisiae deletion strains, locus YMR058W, strain fet3, hits give low values 0.944 | S. cerevisiae deletion strains, locus YMR078C, strain ctf18, hits give low values 0.99 | S. cerevisiae deletion strains, locus YMR125W, strain sto1, hits give low values 0.941 | S. cerevisiae deletion strains, locus YMR129W, hits give low values 0.985 | S. cerevisiae deletion strains, locus YMR205C, strain PFK2, hits give low values 0.983 | S. cerevisiae deletion strains, locus YMR223W, strain ubp8, hits give low values 0.938 | S. cerevisiae deletion strains, locus YMR231W, strain pep5, hits give low values 0.988 | S. cerevisiae deletion strains, locus YMR263W, strain SAP30, hits give low values 1 | S. cerevisiae deletion strains, locus YMR307W, strain GAS1, hits give low values 0.765 | S. cerevisiae deletion strains, locus YNL067W, strain RPL9B, hits give low values 0.979 | S. cerevisiae deletion strains, locus YNL071W, strain lat1, hits give low values 0.978 | S. cerevisiae deletion strains, locus YNL128W, strain TEP1, hits give low values 0.896 | S. cerevisiae deletion strains, locus YNL153C, strain GIM3, hits give low values 1.01 | S. cerevisiae deletion strains, locus YNL183C, strain NPR1, hits give low values 0.976 | S. cerevisiae deletion strains, locus YNL233W, strain BNI4, hits give low values 0.972 | S. cerevisiae deletion strains, locus YNL248C, strain rpa49, hits give low values 0.979 | S. cerevisiae deletion strains, locus YNL250W, strain rad50, hits give low values 0.982 | S. cerevisiae deletion strains, locus YNL271C, strain bni1, hits give low values 0.989 | S. cerevisiae deletion strains, locus YNL298W, strain CLA4, hits give low values 0.999 | S. cerevisiae deletion strains, locus YNL307C, strain MCK1, hits give low values 0.996 | S. cerevisiae deletion strains, locus YNL322C, strain KRE1 (second series), hits give low values 0.96 | S. cerevisiae deletion strains, locus YNL322C, strain KRE1, hits give low values 0.984 | S. cerevisiae deletion strains, locus YNR049C, strain mso1, hits give low values 0.969 | S. cerevisiae deletion strains, locus YNR052C, strain pop2, hits give low values 0.991 | S. cerevisiae deletion strains, locus YOL012C, strain htz1 0.552 | S. cerevisiae deletion strains, locus YOL147C, strain pex11, hits give low values 0.989 | S. cerevisiae deletion strains, locus YOR001W, strain rrp6, hits give low values 1.02 | S. cerevisiae deletion strains, locus YOR061W, strain CKA2, hits give low values 0.938 | S. cerevisiae deletion strains, locus YOR069W, strain VPS5, hits give low values 0.991 | S. cerevisiae deletion strains, locus YOR070C, strain gyp1, hits give low values 0.988 | S. cerevisiae deletion strains, locus YOR080W, strain dia2, hits give low values 0.956 | S. cerevisiae deletion strains, locus YOR083W, strain WHI5, hits give low values 0.919 | S. cerevisiae deletion strains, locus YOR106W, strain vam3, hits give low values 0.885 | S. cerevisiae deletion strains, locus YOR136W, strain idh2, hits give low values 0.99 | S. cerevisiae deletion strains, locus YOR144C, strain elg1, hits give low values 1.01 | S. cerevisiae deletion strains, locus YOR184W, strain ser1, hits give low values 0.998 | S. cerevisiae deletion strains, locus YOR231W, strain MKK1, hits give low values 1.03 | S. cerevisiae deletion strains, locus YOR265W, strain rbl2, hits give low values 0.956 | S. cerevisiae deletion strains, locus YOR270C, strain vph1, hits give low values 0.965 | S. cerevisiae deletion strains, locus YOR316C, strain cot1, hits give low values 1 | S. cerevisiae deletion strains, locus YPL051W, strain arl3, hits give low values 0.947 | S. cerevisiae deletion strains, locus YPL055C, strain LGE1, hits give low values 0.915 | S. cerevisiae deletion strains, locus YPL078C, strain atp4, hits give low values 0.947 | S. cerevisiae deletion strains, locus YPL106C, strain sse1, hits give low values 0.882 | S. cerevisiae deletion strains, locus YPL240C, strain hsp82, hits give low values 0.979 | S. cerevisiae deletion strains, locus YPL241C, strain CIN2, hits give low values 0.966 | S. cerevisiae deletion strains, locus YPL256C, strain CLN2, hits give low values 1.08 | S. cerevisiae deletion strains, locus YPR119W, strain clb2, hits give low values 0.993 | S. cerevisiae deletion strains, locus YPR141C, strain kar3, hits give low values 0.987 | S. cerevisiae deletion strains, locus YPR163C, strain tif3, hits give low values 1 | S. cerevisiae deletion strains, locus YPR167C, strain met16, hits give low values 0.997 | S. cerevisiae deletion strains, strain wtn01, hits give low values 1.01
active: S. cerevisiae deletion strains, locus YNL209W, strain ssb2, hits give low values 0.891 | S. cerevisiae deletion strains, locus YOL006C, strain TOP1, hits give low values 0.529 | S. cerevisiae deletion strains, locus YOR290C, strain snf2, hits give low values 0.86 | S. cerevisiae strains, strain wild type, hits give low values 0.9
